TRHR agonist: qHTS for Small Molecule Agonists and Allosteric Enhancers of Human TRH Receptor: Primary Screen for Agonists | TRHR cells, calcium flux fluo-8, FDSS agonist mode | Thyrotropin-releasing hormone receptor (Homo sapiens), P34981 | activation, % at 2 µM | hit rate 0.18% among 360,000; also: 0% is about no effect
Target sequence (P34981 whole entry, looked up): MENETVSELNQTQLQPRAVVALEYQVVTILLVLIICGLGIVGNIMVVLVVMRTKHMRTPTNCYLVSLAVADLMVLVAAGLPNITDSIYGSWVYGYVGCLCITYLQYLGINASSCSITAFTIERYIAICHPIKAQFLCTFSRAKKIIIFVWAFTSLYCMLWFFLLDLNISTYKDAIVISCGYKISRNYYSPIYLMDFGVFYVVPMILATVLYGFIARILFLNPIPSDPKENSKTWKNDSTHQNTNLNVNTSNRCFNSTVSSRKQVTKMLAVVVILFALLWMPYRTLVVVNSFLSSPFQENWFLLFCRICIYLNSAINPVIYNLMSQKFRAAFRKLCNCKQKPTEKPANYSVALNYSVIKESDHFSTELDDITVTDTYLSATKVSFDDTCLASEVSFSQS
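Steps: seed TRHR cells overnight; add fluo-8 no-wash Ca dye, RT 30 min–1.5 h; record 10 s baseline; pin-transfer compounds; monitor fluorescence 1 cycle/s for the agonist window. Calcium increases flag candidate agonists.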
TRHR enhancer: qHTS for Small Molecule Agonists and Allosteric Enhancers of Human TRH Receptor: Primary Screen for Enhancers; Thyrotropin-releasing hormone receptor (Homo sapiens), P34981; TRHR cells, fluo-8 calcium fluorescence, EC20 TRH enhancement; enhancement, % at 2 µM; hit rate 0.66% among 360,000; AID 493056, 2011; in the data active = enhancement above about 30%; also: 0% is about no effect
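Enhancer read-out: after compound pinning and an initial kinetic agonist-mode read, an EC20 of TRH (10 nM final) was injected and fluo-8 calcium signal (Ex 480/Em 530) followed at 1 s/cycle for 100 cycles in TRHR-expressing cells.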
D1 ag: Allosteric Agonists of the Human D1 Dopamine Receptor: qHTS; D(1A) dopamine receptor (Homo sapiens), P21728; HEK293 T-REx D1 cells, calcium flux, agonist mode; activation, % at 2 µM; hit rate 1% among 360,000; also: 0% is about no effect
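Agonism was scored from calcium flux recorded over 180 s (1 read/s) after pintool compound addition, following a 10-cycle baseline. Cells were inducible force-coupled HEK293 TREx D1, plated overnight at 30 C and loaded with no-wash calcium dye.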
D1 potentiator: Potentiators of Human D1 Dopamine Receptor: qHTS. D(1A) dopamine receptor (Homo sapiens), P21728. HEK293 TREx D1 cells, calcium flux, dopamine EC20 potentiation. potentiation, % at 10 µM. hit rate 0.036% among 360,000; in the data active = potentiation above about 30%; also: 0% is about no effect
D1 antag: Antagonist of Human D 1 Dopamine Receptor: qHTS | AID 504652, 2011 | D(1A) dopamine receptor (Homo sapiens), P21728 | activity change, negative = inhibition, % at 10 µM | HEK293 TREx D1 cells, calcium flux, dopamine EC80; hits give low values | hit rate 3.2% among 360,000; in the data active = activity change below about -30%; also: % is scaled to controls: 0 for no effect and ±100 for the full control effect
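Kinetic fluorescence of a calcium dye serves as the read-out. D1-expressing Hek293 Trex cells, induced overnight at 30 C, are exposed to compound for 180 s before an EC80 dopamine addition, then read 180 s further.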
Active calls of the source: *; . = no result shown. A selection: hits, their analogues and other compounds. The true share with any hit is near 4.7%. Rule as the data show it, unless noted: active = activation above about 30%; inactive = the rest.

SMILES	TRHR agonist	TRHR enhancer	D1 ag	D1 potentiator	D1 antag
Cc1ccc(NCc2ccccc2OCc2ccccc2F)cc1	-1.2	3.7	3.8	-2.1	6.4
Nc1cnc(-c2ccccc2)nc1Cl	0.0	-2.0	-0.3	-4.8	-38.8*
Cc1cccc(/C=C2\Sc3ccc(C(=O)N4CCCCC4)cc3N(C)C2=O)c1	0.0	3.3	3.3	-0.1	-38.4*
COc1cc(CCNC(=O)c2ccc3c(c2)c(C)c(C)n3Cc2cccc(C)c2)cc(OC)c1OC	0.7	-10.0	2.3	-3.2	0.7
O=C(Nc1noc2ccccc12)c1cccc(F)c1	1.3	-6.2	1.2	-3.1	4.2
Cc1ccc(OCC(=O)OCCN2C(=O)c3ccccc3C2=O)cc1C	-0.3	-3.2	1.2	0.1	3.6
COc1ccc(NCC(O)Cn2cnc3c2c(=O)n(C)c(=O)n3C)cc1 (stereo unspecified)	-0.1	29.7	1.9	4.5	6.1
O=C(NCc1ccc2c(c1)OCO2)c1ccc(CS(=O)(=O)c2ccc(Br)cc2)o1	-0.6	6.2	35.8*	.	-25.0
CC(C)NC(=O)C(=O)NCCC1CCCCN1S(=O)(=O)c1cccs1 (stereo unspecified)	-0.2	20.9	1.4	-6.0	-31.5*
N/C(Cc1nc2ccccc2s1)=N\O	1.6	-0.6	4.2	-3.0	10.3
Cc1cccc(C(=O)N2CCC(Cc3ccccc3)CC2)c1[N+](=O)[O-]	-0.3	9.0	1.1	-6.0	-36.4*
Cc1cc(NC(=O)C(C)C)ncc1NC(=O)Cc1ccccc1	0.6	9.6	13.9	-0.7	0.0
OC(COc1ccccc1Cl)CN1CCN(CC(O)COc2ccccc2Cl)CC1 (stereo unspecified)	3.0	-5.3	99.0*	-6.0	-81.7*
CN(CC(=O)Nc1ccccc1Cl)C(=O)Cn1nnc(-c2ccc(F)cc2)n1	-0.1	-3.7	1.3	-3.4	-47.5*
Cc1n[nH]c(=O)c2c1nnn2Cc1ccccc1Cl	-0.2	-25.5	0.3	-6.7	-51.5*
COc1ccc(-n2cc(C(=O)NC(C)c3ccccc3)c3ccccc3c2=O)cc1 (stereo unspecified)	0.0	-7.2	6.8	-3.4	21.2
CCOc1ccccc1CNCc1ccc(F)cc1	0.9	-2.1	4.0	0.1	-31.1*
CCC1=Nc2cc(C(=O)NCc3cccnc3)ccc2Sc2ccc(C)cc21	0.1	4.0	2.8	-19.4	-76.3*
COC(=O)C1=NN(C(=O)c2ccc(Br)cc2)C(O)(C(C)(C)C)C1 (stereo unspecified)	8.9	-8.4	31.6*	0.8	-5.0
COc1ccc(CNCCC(c2ccc(OC)cc2)c2ccccc2OC)cc1 (stereo unspecified)	0.9	3.5	30.4*	-1.1	-4.4
CC(=O)C1=C(O)C(=O)N(Cc2ccccc2)C1c1ccccc1F (stereo unspecified)	-0.3	2.1	1.0	-5.8	-5.6
Cn1cc(C=C2C(=O)CC(C)(C)CC2=O)c2ccccc21	-0.1	-3.9	-1.0	-0.7	4.4
CCCCN(C)C(=O)c1ccc2c(=O)n3nc(Nc4cc(C)ccc4C)sc3nc2c1	-0.7	14.6	3.2	-3.5	-67.9*
COC(=O)c1ccccc1NC(=O)Cn1c(-c2nonc2N)nc2ccccc21	-0.5	1.1	0.4	-10.4	-67.5*
CCCCN(C(=O)c1cccc(C)c1)c1c(N)n(CCC)c(=O)[nH]c1=O	-0.3	40.8*	2.8	-0.3	-7.2
SMILES	TRHR agonist	TRHR enhancer	D1 ag	D1 potentiator	D1 antag
CC1=C(C(=O)Nc2cc(C)ccc2C)C2(CCCCCC2)OC1=O	1.3	12.3	-1.6	-1.2	7.3
CSc1oc(-c2ccccc2)nc1S(=O)(=O)c1ccc(C)cc1	0.5	-2.2	4.1	-7.3	-35.2*
CCn1c(NC2CCCCC2)nc2ccccc21	-0.3	1.7	-0.3	-6.7	-33.7*
COc1ccc(C(=O)COC(=O)C(C(C)C)N2C(=O)C3C4C=CC(C4)C3C2=O)cc1 (stereo unspecified)	0.4	-2.3	3.1	2.3	-58.8*
CN1C2CCC1/C(=C/c1cccn1C)C(=O)/C2=C\c1cccn1C	-0.9	20.6	187.3*	-3.8	-6.1
Cn1ccc2cc(-c3ccc4ncnc(NCc5cccnc5)c4c3)ccc21	-0.7	-4.8	1.7	0.4	3.9
CCCC12CN3CC(C)(CN(C1)C3c1ccc(OCc3ccccc3)cc1)C2=O (stereo unspecified)	1.4	4.6	0.5	2.2	-6.1
CCOC(=O)c1sc(NC(=O)C(C)Oc2ccc(OC)cc2)c(C(=O)OCC)c1C (stereo unspecified)	0.9	6.7	4.5	-3.4	19.8
S=C(Nc1ccccc1)N1CCN(C/C=C/c2ccccc2)CC1	0.2	0.1	9.1	-4.8	-7.6
N#Cc1cc(C(=O)c2cc(F)ccc2O)cn(-c2nccs2)c1=O	183.2*	4.5	305.9*	-6.9	6.5
CN(CC(=O)Nc1ccc(N2CCOCC2)cc1)C(=O)c1cc(F)c(F)cc1Cl	0.0	-1.2	0.1	-7.5	-41.9*
O=C(Nc1cccc(Cl)c1)N(CCN1CCOCC1)Cc1cccc(Cl)c1	-0.2	-1.0	48.1*	-13.4	-37.9*
CCCOc1ccc(/C=C2\SC(=S)N(CC3CCCO3)C2=O)cc1 (stereo unspecified)	0.7	-3.8	7.8	-3.4	1.0
Cc1cc(C)c2nc(N3CCCC(C(=O)NCCCN4CCOCC4)C3)sc2c1 (stereo unspecified)	-0.4	-4.5	0.2	-4.2	1.1
COc1cc(NC(=O)NC(C)c2c(-n3cccc3)sc3c2CCN(C)C3)cc(OC)c1 (stereo unspecified)	1.5	-10.8	14.7	-2.3	-5.7
O=C(CCNC(=O)Cn1ccc2ccccc2c1=O)NCCCN1CCN(c2ccc(F)cc2)CC1	-0.3	17.8	0.6	-19.0	-51.1*
CCOc1ccc(NC(=O)COc2nsnc2N2CCCCC2)cc1	-0.5	8.5	7.2	7.8	14.3
COc1ccc(S(=O)(=O)Nc2ccccc2C(=O)Nc2nc(-c3ccc(F)cc3)cs2)cc1OC	1.5	-4.7	12.8	-5.5	-21.9
O=C(C1CCC1)N1CCc2cc(S(=O)(=O)NCCN3CCN(c4ccccc4F)CC3)ccc21	1.9	0.3	3.3	-10.5	-39.1*
CCCCCn1c(=O)[nH]c2cc(C(=O)N3CCN(c4cccc(C)c4)C(C)C3)ccc2c1=O (stereo unspecified)	0.3	1.9	5.1	1.4	-13.2
Cc1ccc(NC(=O)c2nnn(Cc3cccc(C(F)(F)F)c3)c2N)c(C)c1	2.6	7.8	10.5	0.8	-45.0*
Cc1nc(Nc2ccccc2Cl)sc1C(=O)Nc1ccccc1	-0.2	6.5	2.5	-9.8	1.4
CCc1ccccc1Nc1nc(N)nc(COC(=O)C2CCN(C(=O)c3ccc(F)cc3)CC2)n1	0.3	2.2	3.8	-4.7	-1.4
Cc1cc(C)cc(OCC(=O)N/N=C/c2ccc([N+](=O)[O-])o2)c1	0.6	3.7	0.1	-9.9	-37.8*

Screening results from PubChem.
